Inconclusive results are not listed. Active and inactive are the calls of the source. The call rests on the fitted dose curve; in most records, active means well fitted cell-killing curve with a large enough effect; inconclusive means small, poorly fitted or top-dose-only effect, or effect the other way; inactive means no such curve, though single readings can be large or run the other way.
Assay: Quantitative High-Throughput drug screen in 47 multiple myeloma cell lines against the NCATS MIPE library collection: KMS26_JCRB cell viability assay (AID 1918975); further: nearly all actives have a fitted effect of over 45% in size
Conditions: KMS26 myeloma cells viability, CellTiter-Glo ATP, 48 h; series mostly up to 45.8 µM
Procedure, shortened: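 Myeloma cell lines, 500 cells per well, exposed to MIPE 4.0 library compounds for 48 h at 37C, 5% CO2. Viability from ATP by CellTiter-Glo luminescence; normalised to DMSO (100%) and media-only (0%) wells.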
Potency means the concentration at half of the fitted maximal effect.

| Compound | Potency |
| --- | --- |
| CC(=O)Nc1ccc([C@H](C)C(=O)Nc2ncc(C(C)C)s2)cc1 | 1.32 µM (active) |
| Cc1[nH]c(C=C2C(=O)Nc3ccc(S(=O)(=O)Cc4c(Cl)cccc4Cl)cc32)c(C)c1C(=O)N1CCC[C@H]1CN1CCCC1 | 23.5 µM (active) |
| Oc1ccc(C2=Cc3ccc(O)cc3OC2)cc1 | 8.33 µM (active) |
| Cc1ccc(C(=O)Nc2cccc(C(F)(F)F)c2)cc1Nc1nc(-c2cccnc2)nc2c1cnn2C | 13.2 µM (active) |
| CC(C)n1cnc2c(NCCCCCCNC(=O)OC(C)(C)C)nc(NCCO)nc21 | 23.5 µM (active) |
| CC(C)n1nc(-c2ccc3oc(N)nc3c2)c2c(N)ncnc21 | 0.132 µM (active) |
| COc1cccc([C@@H](C)NCCCc2ccccc2Cl)c1 | inactive |
| CC(=O)N(C)C1(c2ccccc2)CCN(CCC[C@]2(c3ccc(Cl)c(Cl)c3)CCCN(C(=O)c3ccccc3)C2)CC1 | 20.9 µM (active) |
| COCCOC(=O)C1=C(C)NC2=C(C(=O)CC(c3ccccc3OC)C2)C1c1cccc(O)c1 (configuration not stated) | 8.33 µM (active) |
| CCn1c(C(=O)N(C2CC2)C2CC2)cc2c3c(ncn3C)c(Nc3cc(C)n(C)n3)nc21 | inactive |
| O=C1Nc2ccc(Cl)cc2C(C#CC2CC2)(C(F)(F)F)O1 (configuration not stated) | 23.5 µM (active) |
| CC(C)(C)OC(=O)N[C@H]1CCCCCC=C[C@@H]2C[C@@]2(C(=O)NS(=O)(=O)C2CC2)NC(=O)[C@@H]2C[C@@H](OC(=O)N3Cc4cccc(F)c4C3)CN2C1=O | inactive |
| CC[C@@]1(O)C[C@H](O[C@H]2C[C@H](N(C)C)[C@H](O[C@H]3C[C@H](O)[C@H](O[C@H]4CCC(=O)[C@H](C)O4)[C@H](C)O3)[C@H](C)O2)c2c(cc3c(c2O)C(=O)c2c(O)cccc2C3=O)[C@@H]1C(=O)OC | 0.743 µM (active) |
| CCC(=O)NC[C@H](Cc1ccc(OCCc2nc(-c3ccccc3)oc2C)cc1)NC(C)=CC(=O)c1ccc(C(F)(F)F)cc1 | 20.9 µM (active) |
| Nc1nc(F)nc2c1ncn2[C@@H]1O[C@H](COP(=O)(O)O)[C@@H](O)[C@H]1O | inactive |
| CCS(=O)(=O)N1CC(CC#N)(n2cc(-c3ncnc4[nH]ccc34)cn2)C1 | 16.6 µM (active) |
| O=C1C(Cl)=C(NCCN2CCOCC2)C(=O)c2ncccc21 | 6.62 µM (active) |

Source: PubChem BioAssay (NCATS)
